Experiments:
[1] = biological target: Serine/threonine-protein kinase SIK1 (Homo sapiens) (UniProt P57059); conditions: at 10 µM
[2] = biological target: SRSF protein kinase 2 (Homo sapiens) (UniProt P78362); conditions: at 10 µM
[3] = biological target: Serine/threonine-protein kinase 33 (Homo sapiens) (UniProt Q9BYT3); conditions: at 1 µM
[4] = biological target: Serine/threonine-protein kinase 33 (Homo sapiens) (UniProt Q9BYT3); conditions: at 10 µM
[5] = biological target: Serine/threonine-protein kinase PLK2 (Homo sapiens) (UniProt Q9NYY3); conditions: at 10 µM
[6] = biological target: Tyrosine-protein kinase SYK (Homo sapiens) (UniProt P43405); conditions: at 10 µM
[7] = biological target: T1, Mitogen-activated protein kinase kinase kinase 7 (Homo sapiens) (UniProt O43318); conditions: at 1 µM
T1 sequence (whole entry): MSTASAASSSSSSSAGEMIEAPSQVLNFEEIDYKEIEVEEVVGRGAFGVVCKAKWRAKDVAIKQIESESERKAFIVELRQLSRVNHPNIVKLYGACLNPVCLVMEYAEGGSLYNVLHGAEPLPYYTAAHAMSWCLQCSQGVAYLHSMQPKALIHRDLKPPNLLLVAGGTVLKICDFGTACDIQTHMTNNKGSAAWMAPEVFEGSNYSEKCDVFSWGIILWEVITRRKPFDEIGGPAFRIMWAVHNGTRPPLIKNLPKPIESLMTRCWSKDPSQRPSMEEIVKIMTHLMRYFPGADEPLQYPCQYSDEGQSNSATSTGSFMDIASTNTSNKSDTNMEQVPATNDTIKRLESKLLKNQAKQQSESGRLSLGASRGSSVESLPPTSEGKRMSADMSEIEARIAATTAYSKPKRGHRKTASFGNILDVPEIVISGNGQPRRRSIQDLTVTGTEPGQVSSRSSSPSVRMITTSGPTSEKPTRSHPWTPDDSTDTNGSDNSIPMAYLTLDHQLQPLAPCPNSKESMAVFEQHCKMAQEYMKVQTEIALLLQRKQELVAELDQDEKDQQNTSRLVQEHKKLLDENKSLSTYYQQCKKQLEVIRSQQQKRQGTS

[8] = biological target: T1, Mitogen-activated protein kinase kinase kinase 7 (Homo sapiens); conditions: at 10 µM
[9] = biological target: T2, Serine/threonine-protein kinase TAO1 (Homo sapiens) (UniProt Q7L7X3); conditions: at 1 µM
T2 sequence (whole entry): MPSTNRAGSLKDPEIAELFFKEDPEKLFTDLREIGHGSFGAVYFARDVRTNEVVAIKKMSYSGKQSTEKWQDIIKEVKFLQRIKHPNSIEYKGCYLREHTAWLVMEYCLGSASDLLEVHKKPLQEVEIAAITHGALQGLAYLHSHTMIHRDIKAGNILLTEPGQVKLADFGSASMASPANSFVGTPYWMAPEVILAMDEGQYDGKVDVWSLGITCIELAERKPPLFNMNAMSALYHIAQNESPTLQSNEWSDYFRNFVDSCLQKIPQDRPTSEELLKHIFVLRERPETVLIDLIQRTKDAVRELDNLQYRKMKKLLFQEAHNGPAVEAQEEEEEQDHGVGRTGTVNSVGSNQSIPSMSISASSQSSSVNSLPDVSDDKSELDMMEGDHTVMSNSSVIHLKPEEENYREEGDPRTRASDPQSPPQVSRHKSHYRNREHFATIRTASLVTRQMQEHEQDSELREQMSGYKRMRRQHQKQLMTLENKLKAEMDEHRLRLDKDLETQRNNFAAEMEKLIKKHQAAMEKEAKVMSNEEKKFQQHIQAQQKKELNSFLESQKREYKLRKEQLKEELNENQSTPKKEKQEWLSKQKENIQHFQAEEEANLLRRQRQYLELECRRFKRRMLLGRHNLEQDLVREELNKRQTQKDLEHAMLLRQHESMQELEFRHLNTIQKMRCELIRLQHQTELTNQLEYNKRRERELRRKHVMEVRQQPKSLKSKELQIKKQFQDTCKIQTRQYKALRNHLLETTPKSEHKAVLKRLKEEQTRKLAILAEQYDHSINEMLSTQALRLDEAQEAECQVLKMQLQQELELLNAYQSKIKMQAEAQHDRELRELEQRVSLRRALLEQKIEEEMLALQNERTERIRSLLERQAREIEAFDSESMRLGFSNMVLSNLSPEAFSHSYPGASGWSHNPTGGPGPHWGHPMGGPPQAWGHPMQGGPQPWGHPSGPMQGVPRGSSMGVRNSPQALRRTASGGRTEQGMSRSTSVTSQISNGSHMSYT

[10] = biological target: T2, Serine/threonine-protein kinase TAO1 (Homo sapiens); conditions: at 10 µM
[11] = biological target: T3, Serine/threonine-protein kinase TAO3 (Homo sapiens) (UniProt Q9H2K8); conditions: at 1 µM
T3 sequence (whole entry): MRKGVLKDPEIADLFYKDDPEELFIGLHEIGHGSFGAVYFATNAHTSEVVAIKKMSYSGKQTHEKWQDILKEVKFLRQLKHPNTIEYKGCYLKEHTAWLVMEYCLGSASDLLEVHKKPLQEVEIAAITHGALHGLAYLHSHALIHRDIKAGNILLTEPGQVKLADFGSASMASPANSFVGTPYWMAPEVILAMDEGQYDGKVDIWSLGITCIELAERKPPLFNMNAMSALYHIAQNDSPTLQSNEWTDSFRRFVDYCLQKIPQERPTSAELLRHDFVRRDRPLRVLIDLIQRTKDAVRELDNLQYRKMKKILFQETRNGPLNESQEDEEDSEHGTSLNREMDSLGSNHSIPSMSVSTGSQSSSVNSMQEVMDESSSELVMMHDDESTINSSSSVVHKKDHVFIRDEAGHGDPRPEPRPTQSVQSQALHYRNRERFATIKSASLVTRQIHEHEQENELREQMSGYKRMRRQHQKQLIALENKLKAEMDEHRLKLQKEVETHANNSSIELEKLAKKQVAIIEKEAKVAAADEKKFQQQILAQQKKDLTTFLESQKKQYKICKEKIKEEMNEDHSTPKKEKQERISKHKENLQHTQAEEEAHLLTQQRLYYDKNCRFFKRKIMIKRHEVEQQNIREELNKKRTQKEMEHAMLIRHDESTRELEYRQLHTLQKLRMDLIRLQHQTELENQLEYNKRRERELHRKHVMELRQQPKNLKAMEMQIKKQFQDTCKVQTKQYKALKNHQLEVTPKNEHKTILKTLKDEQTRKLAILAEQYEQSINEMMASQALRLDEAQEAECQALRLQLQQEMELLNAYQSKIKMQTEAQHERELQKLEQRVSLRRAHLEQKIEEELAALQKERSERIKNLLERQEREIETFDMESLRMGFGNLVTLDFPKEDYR

[12] = biological target: T3, Serine/threonine-protein kinase TAO3 (Homo sapiens); conditions: at 10 µM
[13] = biological target: T4, Serine/threonine-protein kinase TAO2 (Homo sapiens) (UniProt Q9UL54); conditions: at 1 µM
T4 sequence (whole entry): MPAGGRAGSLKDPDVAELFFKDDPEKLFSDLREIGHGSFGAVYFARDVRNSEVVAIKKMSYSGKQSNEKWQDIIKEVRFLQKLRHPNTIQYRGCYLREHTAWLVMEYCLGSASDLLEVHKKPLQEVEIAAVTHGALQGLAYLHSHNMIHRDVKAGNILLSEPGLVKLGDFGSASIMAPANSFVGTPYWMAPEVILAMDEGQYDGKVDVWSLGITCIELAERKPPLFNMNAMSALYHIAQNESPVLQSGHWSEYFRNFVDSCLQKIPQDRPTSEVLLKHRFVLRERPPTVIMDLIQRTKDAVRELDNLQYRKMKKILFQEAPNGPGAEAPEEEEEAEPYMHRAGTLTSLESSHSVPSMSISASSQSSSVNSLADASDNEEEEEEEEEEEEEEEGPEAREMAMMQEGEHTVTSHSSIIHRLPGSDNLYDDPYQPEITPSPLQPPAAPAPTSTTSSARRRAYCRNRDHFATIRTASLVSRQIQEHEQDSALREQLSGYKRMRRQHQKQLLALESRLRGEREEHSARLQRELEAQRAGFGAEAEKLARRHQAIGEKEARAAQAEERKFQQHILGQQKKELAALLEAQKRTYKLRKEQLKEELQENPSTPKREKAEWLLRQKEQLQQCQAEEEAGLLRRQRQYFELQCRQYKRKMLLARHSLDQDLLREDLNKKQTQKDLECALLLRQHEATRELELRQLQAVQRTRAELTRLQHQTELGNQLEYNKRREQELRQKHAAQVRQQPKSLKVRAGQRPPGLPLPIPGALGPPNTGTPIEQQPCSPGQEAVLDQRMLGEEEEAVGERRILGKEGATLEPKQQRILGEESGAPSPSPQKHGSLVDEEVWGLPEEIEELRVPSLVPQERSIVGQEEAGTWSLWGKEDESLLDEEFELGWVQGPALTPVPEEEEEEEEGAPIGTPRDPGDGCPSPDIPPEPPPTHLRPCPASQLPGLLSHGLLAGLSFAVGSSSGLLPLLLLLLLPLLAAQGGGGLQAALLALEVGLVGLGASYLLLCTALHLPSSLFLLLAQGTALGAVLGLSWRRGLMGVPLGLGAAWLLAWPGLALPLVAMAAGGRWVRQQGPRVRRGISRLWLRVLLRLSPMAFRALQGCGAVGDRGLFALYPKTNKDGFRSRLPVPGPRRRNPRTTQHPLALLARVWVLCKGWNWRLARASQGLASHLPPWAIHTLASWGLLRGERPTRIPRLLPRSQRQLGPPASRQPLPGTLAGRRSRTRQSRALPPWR

[14] = biological target: T4, Serine/threonine-protein kinase TAO2 (Homo sapiens); conditions: at 10 µM
[15] = biological target: T5, Serine/threonine-protein kinase TBK1 (Homo sapiens) (UniProt Q9UHD2); conditions: at 1 µM
T5 sequence (whole entry): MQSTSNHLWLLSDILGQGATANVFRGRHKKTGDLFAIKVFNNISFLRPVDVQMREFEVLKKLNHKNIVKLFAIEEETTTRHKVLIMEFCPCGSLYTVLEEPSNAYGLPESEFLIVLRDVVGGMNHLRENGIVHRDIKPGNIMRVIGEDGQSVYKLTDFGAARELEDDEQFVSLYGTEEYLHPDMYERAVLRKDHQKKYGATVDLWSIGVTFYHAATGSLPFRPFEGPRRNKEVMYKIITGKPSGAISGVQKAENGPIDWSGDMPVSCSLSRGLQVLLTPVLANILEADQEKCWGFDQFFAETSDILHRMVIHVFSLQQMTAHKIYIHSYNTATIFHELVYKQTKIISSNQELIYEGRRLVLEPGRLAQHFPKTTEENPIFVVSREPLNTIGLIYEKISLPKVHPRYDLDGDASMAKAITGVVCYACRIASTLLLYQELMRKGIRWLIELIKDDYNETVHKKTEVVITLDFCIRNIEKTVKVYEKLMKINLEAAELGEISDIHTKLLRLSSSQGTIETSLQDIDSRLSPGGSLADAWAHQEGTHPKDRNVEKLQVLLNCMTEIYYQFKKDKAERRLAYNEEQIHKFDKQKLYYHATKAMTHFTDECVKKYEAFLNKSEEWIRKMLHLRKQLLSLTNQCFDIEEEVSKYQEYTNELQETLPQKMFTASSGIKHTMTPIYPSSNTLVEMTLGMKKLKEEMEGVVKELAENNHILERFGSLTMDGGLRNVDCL

Sequence of Serine/threonine-protein kinase 33 (Homo sapiens) (Q9BYT3 whole entry, looked up): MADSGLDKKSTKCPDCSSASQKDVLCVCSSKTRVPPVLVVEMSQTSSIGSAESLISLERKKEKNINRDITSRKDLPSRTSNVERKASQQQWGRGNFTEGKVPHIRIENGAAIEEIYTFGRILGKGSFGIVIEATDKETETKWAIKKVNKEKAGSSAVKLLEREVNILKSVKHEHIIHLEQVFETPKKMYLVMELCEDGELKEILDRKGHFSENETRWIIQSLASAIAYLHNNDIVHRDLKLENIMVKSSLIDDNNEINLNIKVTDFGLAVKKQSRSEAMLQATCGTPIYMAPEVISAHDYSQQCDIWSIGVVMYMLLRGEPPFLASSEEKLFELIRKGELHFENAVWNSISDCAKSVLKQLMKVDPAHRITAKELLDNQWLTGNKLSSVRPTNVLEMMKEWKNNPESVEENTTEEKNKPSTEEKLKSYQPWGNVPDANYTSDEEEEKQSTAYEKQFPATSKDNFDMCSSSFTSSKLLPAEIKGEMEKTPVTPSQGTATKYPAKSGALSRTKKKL
Sequence of Serine/threonine-protein kinase SIK1 (Homo sapiens) (P57059 whole entry): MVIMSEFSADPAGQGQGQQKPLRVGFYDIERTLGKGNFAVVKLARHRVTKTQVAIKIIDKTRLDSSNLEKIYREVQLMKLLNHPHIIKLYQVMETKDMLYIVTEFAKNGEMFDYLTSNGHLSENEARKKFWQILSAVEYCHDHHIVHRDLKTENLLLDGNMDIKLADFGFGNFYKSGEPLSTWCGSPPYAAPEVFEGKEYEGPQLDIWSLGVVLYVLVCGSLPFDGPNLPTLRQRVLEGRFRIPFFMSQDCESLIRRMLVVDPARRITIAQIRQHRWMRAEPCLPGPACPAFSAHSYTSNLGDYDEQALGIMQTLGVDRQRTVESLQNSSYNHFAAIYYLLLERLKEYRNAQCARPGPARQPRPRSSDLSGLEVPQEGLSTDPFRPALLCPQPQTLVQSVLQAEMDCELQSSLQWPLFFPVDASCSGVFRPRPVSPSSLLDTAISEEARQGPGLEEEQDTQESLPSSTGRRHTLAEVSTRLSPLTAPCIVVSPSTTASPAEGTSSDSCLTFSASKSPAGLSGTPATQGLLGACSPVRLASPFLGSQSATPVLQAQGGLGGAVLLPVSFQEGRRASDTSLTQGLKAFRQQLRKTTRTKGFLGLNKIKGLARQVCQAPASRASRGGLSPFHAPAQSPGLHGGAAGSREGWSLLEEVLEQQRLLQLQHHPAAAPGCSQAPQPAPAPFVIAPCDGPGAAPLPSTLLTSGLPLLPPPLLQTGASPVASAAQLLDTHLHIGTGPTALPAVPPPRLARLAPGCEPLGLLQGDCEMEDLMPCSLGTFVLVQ
Sequence of Serine/threonine-protein kinase PLK2 (Homo sapiens) (Q9NYY3 whole entry, looked up): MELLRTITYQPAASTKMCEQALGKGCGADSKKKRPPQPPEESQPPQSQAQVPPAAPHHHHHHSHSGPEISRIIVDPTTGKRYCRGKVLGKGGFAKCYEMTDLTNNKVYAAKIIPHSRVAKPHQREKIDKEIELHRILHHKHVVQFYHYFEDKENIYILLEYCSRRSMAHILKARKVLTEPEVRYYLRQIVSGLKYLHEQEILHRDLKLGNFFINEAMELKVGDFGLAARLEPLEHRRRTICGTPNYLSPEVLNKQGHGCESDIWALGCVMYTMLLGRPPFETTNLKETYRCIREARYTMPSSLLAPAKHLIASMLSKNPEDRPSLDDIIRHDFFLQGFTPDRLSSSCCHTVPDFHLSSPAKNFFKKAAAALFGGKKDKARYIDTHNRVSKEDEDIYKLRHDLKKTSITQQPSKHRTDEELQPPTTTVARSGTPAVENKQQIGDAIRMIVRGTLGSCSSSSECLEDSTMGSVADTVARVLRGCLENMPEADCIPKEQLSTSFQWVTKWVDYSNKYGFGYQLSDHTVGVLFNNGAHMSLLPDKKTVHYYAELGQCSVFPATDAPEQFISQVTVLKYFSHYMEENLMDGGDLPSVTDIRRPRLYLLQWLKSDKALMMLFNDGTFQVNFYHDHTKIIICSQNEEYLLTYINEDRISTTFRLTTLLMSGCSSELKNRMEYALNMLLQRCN
Sequence of SRSF protein kinase 2 (Homo sapiens) (P78362 whole entry, looked up): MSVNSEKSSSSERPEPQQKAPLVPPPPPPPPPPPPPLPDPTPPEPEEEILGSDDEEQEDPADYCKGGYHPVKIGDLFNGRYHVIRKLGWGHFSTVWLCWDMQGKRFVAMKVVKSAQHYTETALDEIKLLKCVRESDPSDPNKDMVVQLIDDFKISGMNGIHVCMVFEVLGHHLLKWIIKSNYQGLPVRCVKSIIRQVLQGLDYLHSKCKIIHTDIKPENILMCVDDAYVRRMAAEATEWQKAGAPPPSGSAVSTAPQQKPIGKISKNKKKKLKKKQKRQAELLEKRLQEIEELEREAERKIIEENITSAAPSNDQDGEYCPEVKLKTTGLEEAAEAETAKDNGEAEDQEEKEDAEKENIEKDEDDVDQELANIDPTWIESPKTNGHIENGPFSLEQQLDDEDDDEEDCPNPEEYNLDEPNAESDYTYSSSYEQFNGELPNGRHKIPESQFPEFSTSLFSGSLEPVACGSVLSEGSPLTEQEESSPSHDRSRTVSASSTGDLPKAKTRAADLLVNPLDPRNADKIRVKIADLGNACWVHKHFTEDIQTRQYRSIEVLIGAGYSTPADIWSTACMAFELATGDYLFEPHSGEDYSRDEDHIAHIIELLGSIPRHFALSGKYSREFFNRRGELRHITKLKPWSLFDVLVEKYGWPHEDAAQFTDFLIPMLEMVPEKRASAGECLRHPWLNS

Nc1ncnc2c1cnn2-c1ccccc1
residual activity [1]: 138% | residual activity [2]: 97% | residual activity [3]: 97% | residual activity [4]: 100% | residual activity [5]: 97% | residual activity [6]: 92% | residual activity [7]: 89% | residual activity [8]: 88% | residual activity [9]: 94% | residual activity [10]: 80% | residual activity [11]: 100% | residual activity [12]: 87%

O=C(Nc1ccc(Cl)cc1)c1ccccc1NCc1ccncc1
residual activity [13]: 101% | residual activity [14]: 61%

CCN1/C(=C/C(C)=O)Sc2ccc(OC)cc21
residual activity [3]: 82% | residual activity [4]: 58% | residual activity [8]: 80% | residual activity [9]: 75% | residual activity [10]: 46% | residual activity [15]: 70%

Source: ChEMBL document CHEMBL2218924, “A broad activity screen in support of a chemogenomic map for kinase signalling research and drug discovery” (Biochem J, 2013)
